TRPML1 agonist: human mucolipin-1 channel agonism; Q9GZU1; TRPML1-expressing cells, Ca2+ dye fluorescence, FDSS; activation, % (no concentration beside the values); 410,000 compounds, 0.12% hits; in the data active = activation above about 50%; inconclusive = mostly about 30% to 49%
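TRPML1-DL cells, Tet-induced overnight (~16 h, 37 degrees C), loaded 45-90 min at room temperature with Ca8 no-wash calcium dye plus quencher. FDSS fluorescence: 10 s baseline, compound pin-transfer, 110 s agonist read, then EC80 54-4 (4uM final) and 110 s antagonist read.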
DRD3 antagonist: D3 dopamine receptor (human) antagonism; P35462; D3R cells, DiscoveRx beta-arrestin luminescence, antagonist mode; hits give low values; max response, negative = inhibition, %; 360,000 compounds, 2.5% hits; AID 652054; in the data active = max response below about -50%; inconclusive = no clear call, values can overlap the other calls
Target sequence (P35462 whole entry, looked up): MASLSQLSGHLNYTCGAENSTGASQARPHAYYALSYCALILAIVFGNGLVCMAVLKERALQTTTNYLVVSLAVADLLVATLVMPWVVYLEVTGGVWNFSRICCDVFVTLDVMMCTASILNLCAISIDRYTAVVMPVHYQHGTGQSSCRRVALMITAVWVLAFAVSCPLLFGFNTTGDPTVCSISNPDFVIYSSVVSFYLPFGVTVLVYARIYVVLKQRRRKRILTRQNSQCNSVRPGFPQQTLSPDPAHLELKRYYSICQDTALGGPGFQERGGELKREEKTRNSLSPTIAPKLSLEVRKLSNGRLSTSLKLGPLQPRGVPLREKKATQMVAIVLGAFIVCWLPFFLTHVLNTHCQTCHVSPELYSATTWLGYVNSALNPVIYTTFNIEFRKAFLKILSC
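Cells expressing the human receptor were seeded at 1500 cells/well, incubated overnight at 37 degrees C in 5% CO2, then exposed to library compounds with dopamine controls for 90 minutes at 37 degrees C before luminescent detection.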
TRPML1 inh: human mucolipin-1 channel inhibition. Q9GZU1. TRPML1-inducible cells, Ca2+ dye fluorescence, FDSS; hits give low values; inhibition of EC80 agonist-evoked calcium signal. activity change, negative = inhibition, % (concentration not given with the values). 390,000 compounds, 0.02% hits. AID 624415; in the data active = activity change below about -50%; inconclusive = between about -30% and that limit;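 also: stimulus is agonist 54-4 at its EC80 concentration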
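Tet-induced TRPML1-DL cells loaded with Ca8 no-wash calcium dye were read kinetically on FDSS. Compound addition was followed by EC80 agonist 54-4 (4 uM final); inhibition was read over 110 s.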
D3 ag: agonists of human D3 dopamine receptor; P35462; D3R DiscoveRx beta-arrestin cells, luminescence, 90 min; max activation, %; 410,000 compounds, 0.58% hits; in the data active = max activation above about 30%
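Agonist mode: compounds and dopamine controls were applied to plated cells for 90 min at 37 degrees C after an overnight attachment at 1500 cells/well. Luminescent read-out followed 30 - 60 minutes at room temperature with DiscoveRx detection reagent.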
Numbers stand for hits; . = inactive; ? = inconclusive; / = no result given; ! = not active in a repeat. In the library only some 2.9% were active in any assay of this set; here they are far more common.

SMILES | TRPML1 agonist | DRD3 antagonist | TRPML1 inh | D3 ag
CCN(CC)C(=O)c1ccc(NC(=O)CCn2nc(-c3ccc(Cl)cc3)c3ccccc3c2=O)cc1 | . | / | . | .
Oc1c(Cl)cc(Cl)cc1CN1CCN(Cc2ccccc2)CC1 | . | -51 | . | .
Cc1nc2c(=O)n(C)c(=O)nc-2n(C)n1 | . | -98.1 | . | .
CC(=O)O[C@@]12CO[C@@H]1C[C@H](O)[C@@]1(C)C(=O)[C@H](O)C3=C(C)[C@@H](OC(=O)[C@H](O)[C@@H](NC(=O)c4ccccc4)c4ccccc4)C[C@@](O)([C@@H](OC(=O)c4ccccc4)C12)C3(C)C (stereo not given in full) | . | . | . | .
O=C(NC(O)C(Cl)(Cl)Cl)NC(O)C(Cl)(Cl)Cl (stereo not given) | / | / | / | 76.7
CN(C)CC(C(=O)Cc1ccccc1)c1ccccc1 (stereo not given) | . | -62.5 | . | .
CS(=O)(=O)c1ccc(C2=C(CNC(=O)c3ccc([N+](=O)[O-])cc3)[C@H]3CC[C@@H](C2)N3Cc2ccccc2)cc1 | . | -86 | . | .
O=c1oc2ccccc2c(O)c1C(CC(O)c1ccc(-c2ccc(Br)cc2)cc1)c1ccccc1 (stereo not given) | / | / | / | .
COc1ccc(OCC#CCN2CCC(C)CC2)cc1 | . | ? | . | .
O=C(Oc1c(Cl)cc(Cl)c2ccccc12)N1CCCCC1 | 68.0 | . | . | .
c1ccc2c(CCNC3CCCCC3)c[nH]c2c1 | . | . | . | .
COc1cc(CN2CCN(c3cc(C)ccc3C)CC2)ccc1O | . | ? | . | .
CNc1ccc2nc3ccccc3[n+](C)c2c1 | . | -58.5 | . | .
CC1CCCN(CC(=O)N2CCCc3ccccc32)C1 (stereo not given) | . | -57.4 | . | .
C=C1C(=O)O[C@@H]2C[C@@H](C)[C@@H]3C=CC(=O)[C@@]3(C)[C@@H](OC(=O)CC(=O)O[C@H]3[C@@H]4C(=C)C(=O)O[C@@H]4C[C@@H](C)[C@@H]4C=CC(=O)[C@]43C)[C@H]12 | . | -110 | . | .
CN(Cc1cccc(-c2ccncc2)c1)C(=O)Oc1ccccc1Cl | . | . | / | .
O=[N+]([O-])c1cc(C(F)(F)F)c(Cl)c([N+](=O)[O-])c1Nc1ncc(C(F)(F)F)cc1Cl | . | / | / | /
Cc1cccc(N2CCN(Cc3ccc4c(c3)OCO4)CC2)c1C | . | -105 | . | .
Cc1nonc1OCCNCCNc1ccc([N+](=O)[O-])c2cccnc12 | . | -62.8 | . | .
[Hg+][c]1ccccc1 | . | / | / | /
COc1cc(Br)cc(CN2CCN(C)CC2)c1O | . | ? | . | .
O=C(Cc1ccccc1)OCCN1CCCCC1 | . | ? | . | .
O=C1C(=O)c2cccc3cccc1c23 | . | -58.7 | . | .
C#CCOC(C(=O)OCCN(C)C)(c1ccccc1)c1ccccc1 | / | / | / | .
Fc1ccc(N2CCN(Cc3cc4c(cc3Br)OCO4)CC2)cc1 | . | . | . | .
SMILES | TRPML1 agonist | DRD3 antagonist | TRPML1 inh | D3 ag
Cc1cccc2nc(-c3ccccc3)c(-c3ccc(CN4CCC(n5c(=O)[nH]c6ccccc65)CC4)cc3)nc12 | . | ? | / | .
COc1ccc(CN2CC=C(c3ccc(F)cc3)CC2)cc1Br | . | -68.1 | . | .
C=CCn1c(O)c(C(C)=NCCN2CCCCC2)c(=O)[nH]c1=O | . | -64.5 | . | .
c1ccc(CN2CCN(Cc3ccc4ccccc4c3)CC2)cc1 | . | -69 | . | .
Cc1nc2cc(OC(=O)N(C)Cc3cccc(-c4ccncc4)c3)ccc2s1 | . | . | / | 32.9
CC1(C)CSC(=NCc2ccccc2)N1 | 91.4 | . | . | .
CNC(=O)NC(O)C(Cl)(Cl)Cl (stereo not given) | . | . | . | .
CC1(C)CC/C(=C/c2ccc(Cl)cc2)C1(O)Cn1cncn1 (stereo not given) | / | / | / | .
Cc1ccc(N2C(=O)NC(=O)/C(=C\c3cc(C)n(-c4cc(C(=O)O)cc(C(=O)O)c4)c3C)C2=O)cc1 | . | -53.5 | . | .
COc1ccccc1N1CCN(Cc2c(F)cccc2Cl)CC1 | . | . | . | .
CO[C@H]1[C@@H](O)C[C@H](O[C@H]2[C@@H](O)C[C@H](O[C@H]3[C@@H](O)C[C@H](O[C@H]4CC[C@@]5(C)[C@H](CC[C@@H]6[C@@H]5C[C@@H](O)[C@]5(C)[C@@H](C7=CC(=O)OC7)CC[C@]65O)C4)O[C@@H]3C)O[C@@H]2C)O[C@@H]1C | / | / | / | .
COC1CC2C=C(C)C=CC=CC(=O)NC(c3ccccc3)CC=CCCC(O)CC(=O)C2=C1O (stereo not given) | . | -85.2 | / | .
CC(=Nc1c(C)n(C)n(-c2ccccc2)c1=O)c1c(O)n(Cc2ccccc2)c(=O)[nH]c1=O | . | -50.7 | . | .
CCOC(=O)CCCc1cc[c]([Sb](=[O])([OH])[OH])cc1 | . | / | / | /
CCN1CCN(Cc2cc(Br)ccc2O)CC1 | . | -73.4 | . | .
CCOc1ccccc1CN1CCCC(C(=O)c2cc(F)ccc2F)C1 (stereo not given) | . | -71.8 | . | .
C[n+]1c2ccccc2nc2ccc(NCCO)cc21 | . | -53.9 | . | .
COC(=O)C1=C(C(=O)OC)SC2(S1)C(C(=O)OC)=C(C(=O)OC)Sc1c2ssc1=O | . | -95.6 | . | .
N#Cc1c(Br)n(C2OC(CO)C(O)C2O)c2ncnc(N)c12 (stereo not given) | . | . | . | 38.1
CN1/C(=C\C=Nc2ccccc2)C(C)(C)c2ccccc21 | . | . | . | .
FC(F)OC(F)(F)C(F)Cl (stereo not given) | / | / | / | .
CCCCN1CCC(O)(c2ccccc2)C(C(=O)c2ccccc2)C1 (stereo not given) | . | -65 | . | .
Nc1c(C(=O)Nc2ccc(OC(F)(F)F)cc2)sc2nc3c(cc12)N1CCC3CC1 | . | / | . | .
O=c1[nH]c2ccccc2n1C1CCN(C(c2cccc3ccccc23)c2nnnn2-c2ccc3c(c2)OCCO3)CC1 (stereo not given) | . | . | . | .
COc1cc([C@@H]2c3cc4c(cc3[C@@H](O)[C@H]3COC(=O)[C@H]23)OCO4)cc(OC)c1O | / | / | / | .
SMILES | TRPML1 agonist | DRD3 antagonist | TRPML1 inh | D3 ag
Cc1ccc(N2C(=O)NC(=O)/C(=C\C=C\c3ccco3)C2=O)cc1C | . | -58.6 | . | .
Cn1cc(C2=C(c3cn(C4CCN(Cc5ccccn5)CC4)c4ccccc34)C(=O)NC2=O)c2ccccc21 | / | / | / | .
CCC(=O)OC1(c2ccccc2)CCN(C)CC1 | / | / | / | .
C=C1C(=O)O[C@H]2[C@H]1[C@H](OC(=O)CC(=O)O[C@@H]1C[C@@H](C)[C@@H]3C=CC(=O)[C@@]3(C)[C@H]3OC(=O)C(=C)[C@H]13)C[C@@H](C)[C@H]1C=CC(=O)[C@]12C | . | . | . | .
COc1ccc(C(=O)C2CCCN(Cc3ccc(F)cc3F)C2)cc1F (stereo not given) | / | . | / | .
CCNCCNc1ccc([N+](=O)[O-])c2cccnc12 | . | ? | . | .
Cn1c(=O)n(C)c2cc(CNCCc3ccc(F)cc3)ccc21 | . | / | . | .
Clc1ccc(OCC#CCN2CCCCCC2)cc1 | . | -90.6 | . | .
COc1ccccc1N1CCN(Cc2ccccc2)CC1 | . | -113 | . | .
c1ccc2[nH]c(CCNC3CCCCC3)nc2c1 | . | -52.8 | . | .
CN1CCN(Cc2ccc(Br)s2)CC1 | . | -77 | . | .
CCN1CC=C(c2c[nH]c3ccccc23)CC1 | . | -70.7 | . | .

Screens as filed in PubChem.
